For 35 compounds, INHIBITION results are on record in ChEMBL document CHEMBL4513216, “Probing the Open Global Health Chemical Diversity Library for Multistage-Active Starting Points for Next-Generation Antimalarials” (ACS Infect Dis, 2020).

Screen size: about 69,000 compounds; about 8,600 (12%) showed an effect of 50% or more. For the sample, strong results were picked, then their nearest neighbours and some compounds at random.

The test system of this experiment is Plasmodium berghei. In words: Screen against P. berghei liver stage (PbLuc), transformed with Luciferase, at 10uM. In kind it is functional, HepG2. As to conditions: tested at 10 uM.
Take `CC(C)CN1CC[C@@H]2[C@@H]1CCN2C(=O)N1CCCC1`: the INHIBITION amounted to 31.9%.

For `O=C(c1ccnnc1)N1C[C@@H]2OCCN(CCN3CCCC3)[C@@H]2C1`, the INHIBITION is on record as 11.9%. Then `Cc1ccccc1C(=O)N1CCC2(CCCN2CCN(C)C)CC1`, with -35.6%; and `COc1ccc(NCC2(O)CCNCC2)cc1OC`, with 62.7%; and `CCOc1ccc(CN2CCC(c3[nH]ncc3C)C2)cc1CO` (stereo not given), with 14.65%. Take `Cc1cn2c(n1)CCC(NC(=O)CCC1CC1)C2` (stereo not given): the INHIBITION is recorded as 26.9%.

Regarding `CCCc1nc(C(=O)N(C)Cc2cc(CC)no2)cs1`, the INHIBITION was determined as -59.5%.

For the compound `CCCn1nc2c(cc1=O)CN(C(C)C(=O)Nc1nccs1)CC2` (stereo not given), the INHIBITION is 29.4%. On to `CC(C)Cc1cc(C(=O)NC(C)(C)CN2CCCCCC2)on1`, for which the INHIBITION is 58.7%.

Turning to `CO[C@@H]1CCN(Cc2cccs2)[C@H]1Cc1ccncc1`, the INHIBITION is 62.5%. Then `CCNc1ncnc2c1CN(C1CCCNCC1)C(=O)CN2C` (stereo not given), with 40%. As for `COCCN1CCC(CN(CC2CCCO2)C(=O)CNC(C)=O)CC1` (stereo not given), the INHIBITION turned out to be 50.2%. Then `CC(C)CS(=O)(=O)N1C[C@@H]2C[C@H](C(=O)N3CCCC3)[C@H](C1)O2`, with 32.5%; and `CC(C)(C)C(=O)Nc1cnn(-c2ccccc2S(C)(=O)=O)c1`, with -0.125%; and `COc1ccc(S(=O)(=O)N2CCC[C@@H]3CN(C(=O)C4CC4)C[C@@H]32)cc1`, with 54%. In the case of `Cc1cc(N2CCC(CO)(CC3CCCCO3)CC2)c2ccccc2n1` (stereo not given), the INHIBITION is recorded as 47.6%. Take `CC(C)c1cnc(CN(C)C2CCN(CCS(C)(=O)=O)C2)o1` (stereo not given): the INHIBITION came to 38.5%. Take `Cc1ccccc1C(C(=O)N(C)CCc1cn[nH]c1)N(C)C` (stereo not given): the INHIBITION amounted to 54.4%. As to `CCN(C(=O)C1Cc2cc(Cl)ccc2O1)C1CC1` (stereo not given), the INHIBITION was determined as 38.3%. With `CO[C@H]1CCN(Cc2c(C)noc2C)[C@@H]2CN(Cc3ccncc3)C[C@H]12` the figure was 12.6%; with `CN(C)Cc1cn(CC2CCCN(c3nccc4occc34)C2)nn1` (stereo not given), 34.9%; with `CCSc1cc(C(=O)NCCNC(=O)N(C)C)ccn1`, -22.8%. Take `Cc1ccc(C(=O)NC(C)Cn2cccn2)c(=O)[nH]1` (stereo not given): the INHIBITION was 42.6%. Regarding `Cc1ccc(C)c(C(=O)N2CCOC(CCN(C)C)C2)c1` (stereo not given), the INHIBITION stood at 37.6%. Then `CNC(=O)c1cc(C2CCCN2)n[nH]1` (stereo not given), with 31.3%. With `Fc1ccc2[nH]c3c(c2c1)CCN1C(c2ccncc2)N2CCC31CC2` (stereo not given) the figure was -62.4%; with `Nc1ncnc2nc(C3CCN(C(=O)Cc4ccccc4)C3)ccc12` (stereo not given), 6.3535%. Then `O=C(C[C@@H]1COC[C@H]2CN(Cc3cccnc3)C[C@@H]12)NCC1CC1`, with 54.4%; and `CCNC(=O)[C@@H]1CCCN1C1(C(=O)NC)CCCCC1`, with 10.5%. Take `CN(C)c1nccc(N2CCO[C@H]3CN(Cc4ccco4)C[C@H]32)n1`: the INHIBITION is given as -23.4%. On to `CCc1ccsc1C(=O)N1CCS(=O)(=O)CC1`, for which the INHIBITION was 53.7%. For the compound `Cc1cc(F)cc(S(=O)(=O)Nc2ccn(CCCC#N)n2)c1`, the INHIBITION was 26%. Consider `NC(=O)Cn1c(CO)cnc1SCC(=O)NCc1ccccc1Cl`, for which the INHIBITION was -20.8%. Turning to `CC[C@@H]1N(Cc2ccncc2)CCC[C@]12CCC(=O)N2CCOC`, the INHIBITION turned out to be 25.3%. As to `CC(C)NC(=O)N1CCCn2cnc(CO)c2C1`, the INHIBITION was -3.77%.
